Experimental data reported in the supplement of paper PMC6555819.

Legend:
Test in all cases: PBM binding z-score (relative to random genomic background probes); higher = stronger binding; sequences stand for … in GC…GCGATTGACAGCGTAGAATGAAGG
[1] = test system: FXR:RXRa (NR concentration 270 nM, RXRa partner concentration 90 nM)
How it was run: (§1)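 On custom Agilent 4×180K arrays, double-stranded probes with 34-nt variable regions carried direct-repeat seeds, single-nucleotide variants, half-site ablations or random human genomic background. Ligand-free nuclear receptor dimers were applied for 1 h, and binding was read with antibodies against each partner (one per run). Binding z-scores come from regression-normalized fluorescence, with the random background probes as reference.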

[2] = test system: LXRa:RXRa (NR concentration 270 nM, RXRa partner concentration 90 nM)
How it was run: as §1

[3] = test system: LXRa homodimer (NR concentration 270 nM)
How it was run: as §1

[4] = test system: LXRb:RXRa (NR concentration 270 nM, RXRa partner concentration 90 nM)
How it was run: as §1

[5] = test system: LXRb homodimer (NR concentration 270 nM)
How it was run: as §1

[6] = test system: PPARa:RXRa (NR concentration 270 nM, RXRa partner concentration 90 nM)
How it was run: as §1

[7] = test system: PPARg:RXRa (NR concentration 180 nM, RXRa partner concentration 90 nM)
How it was run: as §1

[8] = test system: PPARg:RXRa 270nM:90nM, anti-RXR (NR concentration 270 nM, RXRa partner concentration 90 nM)
How it was run: as §1

[9] = test system: PPARg:RXRa 30nM:10nM, anti-RXR (NR concentration 30 nM, RXRa partner concentration 10 nM)
How it was run: as §1

[10] = test system: PPARg:RXRa 90nM:30nM, anti-RXR (NR concentration 90 nM, RXRa partner concentration 30 nM)
How it was run: as §1

Sequence	PBM binding z-score [1]	PBM binding z-score [2]	PBM binding z-score [3]	PBM binding z-score [4]	PBM binding z-score [5]	PBM binding z-score [6]	PBM binding z-score [7]	PBM binding z-score [8]	PBM binding z-score [9]	PBM binding z-score [10]
AGTCAAAGTTCAGGACGATGTAACGTAAAGCACG	3.6	3.59	0.938	1.8	0.134	3.05	4.28	4.75	1.92	3.68
CCTTATGGGTCACTCCAGGTTATAGCATCGGAGT	3.67	7.24	1.43	4.49	-0.105	3.92	4.6	4.39	1.84	3.6
TCAGCTAGGTCAGTTGGTCAGCTAACGAGCTGCC	0.695	0.358	-0.597	0.201	-0.435	1.22	0.615	1.71	1.93	1.94
GCTATTAGTCGAAAGGGCAACCGAATGATTCTCG	0.296	0.236	0.214	0.479	-0.262	1.74	2.25	4.04	2.32	3.76
TCTAGCAGGCCAGAGAGTCACTCAAGAGGTACGG	-0.122	0.066	-0.75	-0.374	-1.55	0.177	0.656	1.18	1.72	1.4
ACTATTAGTTGACTTAGGGCAACCGTTACGACGC	0.212	0.547	0.268	0.434	0.514	0.372	0.776	0.417	0.154	0.461
ATCTCTAGGTAATGATAGTTCAGTGAATGCAAAT	0.391	3.56	0.99	0.864	0.755	0.625	0.774	0.986	0.371	0.513
TCATATAGGAAAATGCTAGGTGAAAGTCCGATCT	1.09	0.845	0.237	0.489	-0.0669	0.728	0.487	2.3	4.01	3.28
ACCATTAGTTGAGACGAGGGCAACCGATAGGTTG	0.428	0.177	3.5e-05	0.214	-0.155	0.553	0.56	-0.0707	0.0624	-0.228
GCGACTGGGGCAAAGTAGGTTACCATAAGGTTGG	0.147	0.172	-0.28	0.557	-0.493	2.29	2.59	3.18	0.758	2.3
GGAACGAGGGCTTTCGAGTTGATAGCATGGCGAT	-0.242	-0.418	-0.465	-0.655	-0.894	-0.173	0.0484	-0.127	-0.533	-0.499
ATACCAAGGTGATCGTGAGGTCGTTAATACTAAC	1.59	1.12	0.651	1.37	-0.102	1.55	0.445	0.146	-0.147	0.0284
CGTCCACGGTCAAGGTCAGTGAAAGAGACTCGAA	2.73	1.71	-0.21	1.6	-0.801	2.61	0.677	1.15	-0.28	0.438
CCTAGCAGGCCAGGGTCACTCAAGCATTTCGCTT	2.38	1.67	-0.285	1.95	-1.05	3.1	0.907	1.65	-0.362	0.635
TGAATGAGGTTATAAGATCATGGAACGTTGCAAA	1.6	1.52	-0.175	1.37	0.0257	3.04	1.65	2.41	1.02	1.78
TCACATAGGTAAATGCTAGGTGAAAGTCCGATCT	0.401	0.564	-0.036	0.378	-0.343	1.03	0.475	1.83	3.11	2.49
TCTCGGAGGACACGAAAGGTCCGAGCTCGACATC	0.78	0.222	-0.359	-0.21	-0.97	0.254	0.0516	0.627	1.98	1.28
CGAACGACGGCATGAGTTGATAGCAAATGCCGAT	-0.791	-1.12	-0.686	-1.11	-1.32	-1.22	0.598	-0.893	-0.557	-0.878
CAAACTAGGTGACCGGAAGGTCAAAGTCCGCATG	6.44	4.09	4.16	3.51	0.36	4.99	6.71	5.5	3.01	5.06
TTACCGAGGTGAAGGTCGTTGATCCCTCTGTAGA	2.23	2.18	-0.314	1.71	-0.388	2.95	3.07	3.81	1.61	3
TCTATCAGGCCAGAGGGTCACTCAAGAGGTACGG	1.28	1.42	-0.272	1.32	0.048	2.51	1.7	2.98	3.16	3
ATAGGTAGGTTATCGGGTCATTCAGTTTGCGCAT	3.2	3.22	1.93	3.17	1.52	3.82	4.18	4.48	1.91	3.81
TCAGACAGTTGAAGGTAACTCAGGTACGCAGTCG	0.761	1.54	0.0812	0.579	-0.363	1	0.579	2.27	3.99	3.4
TCGAGTCGGTTAGTCGGGGCATTCAGCCAACATA	-0.133	-0.389	-0.468	0.0657	-0.884	0.295	-0.72	0.168	0.645	0.378

Sequence	PBM binding z-score [1]	PBM binding z-score [2]	PBM binding z-score [3]	PBM binding z-score [4]	PBM binding z-score [5]	PBM binding z-score [6]	PBM binding z-score [7]	PBM binding z-score [8]	PBM binding z-score [9]	PBM binding z-score [10]
TCTCGGAGGACACGAAAGGTCAGAGCGCGACATC	3.05	4.07	2.95	3.16	-0.239	3.64	1.36	2.96	2.26	2.66
TATCCTAGGTCATTGGGCCAGTATAGTACGCATC	4.8	6.02	5.49	3.44	2.48	4.44	5.45	4.94	2.33	4.11
ATCTCTAGGTAAAATTTCAGTGAATCCCGAGGAT	0.303	0.0302	-0.0647	0.162	1.26	0.181	0.177	0.563	0.504	0.487
CCTACTGGGCTATCAGGTCATTGATATCAACGTT	1.15	0.988	0.914	1.16	-0.189	2.01	1.45	2.47	0.664	2.01
AATACAGGGTCACTAGGCCAGGGTAGGTACGAAT	5.78	4.57	1.02	3.79	0.895	5.76	7.68	6.2	3.37	5.35
TCTTTTAGTTGATTAGGGCAACCGAAACAGCGGA	1.17	0.955	0.422	0.976	2.11	1.45	0.152	2.66	4.27	3.34
ATCGAAAGGTCGAGGAGAGTATAGAGAAAGGGAA	4.17	3.26	0.202	2.47	0.669	4.24	2.57	2.92	1.38	2.09
TAGCCTAGGTCATGGACCAGTATACCACGCGAAC	4.39	3.44	0.268	2.46	-0.208	4.18	3.5	3.32	0.758	2.23
AGTCAAAGTTCACTAGGTCACGTAAGATTCAGCT	6.19	6.11	5.68	4.32	1.45	6.04	9.33	7.67	4.81	7.31
CCTACTGGGCCATCAGGCCATTGATATCAACGTT	0.133	-0.192	-0.106	-0.246	-0.678	0.569	1.16	1.79	0.105	0.915
CGAACTAGGTCATCCAGGACAGAGAATACATTGA	4.18	2.74	0.462	2.08	0.0984	4.79	7.72	6.45	3.83	5.81
CCTACTGGGCCAAGGTCCTTGATCAGTCAAAGCA	-2.77	-0.638	-0.83	-0.659	-1.31	0.607	0.83	1.73	-0.152	0.845
GCTACTGGGGCAAAGCAGGTTACCATAAGGTTGG	0.552	0.174	-0.316	0.4	-0.276	2.24	2.37	2.63	0.398	1.52
ACAGACAGGTGAGTGAAGGCAACTCAGCTGGACG	-0.0161	-0.412	-0.593	-0.733	-0.607	-0.0544	0.543	-0.0793	-0.458	-0.591
ACTAGTTGGTCAGCTGAGCTCACACACAATTCGG	-0.29	-0.363	-0.563	-0.541	-0.142	-0.497	0.575	-0.784	-0.476	-0.673
GCGACTGGGGCAAATCAGGTTACCATAAGGTTGG	0.683	0.358	-0.1	0.749	-0.654	1.73	1.28	1.07	-0.18	0.553
TCTAGTTGGTCAAGGAGGTCACACACGACGGGTA	3.04	3.16	1.88	3.23	0.53	3.73	2.59	3.56	3.6	3.39
ATCGAAAGGTCGACGAGGTGAGTACACACCGTTT	4.47	3.65	0.0409	2.84	0.25	4.44	2.84	3.38	1.11	2.41
TCTCGGCGGACACGAAAGGTCAGAGCTCGACATC	1.93	3.18	2.3	2.79	-0.427	2.94	0.571	1.69	1.42	1.53
CCTTACGGGTCAAGGTTATAGCACGGGTGGTACG	5.23	3.73	0.318	2.98	0.019	5.02	4.65	4.69	2.06	3.64
CCGAGCAGGCCAATCTGGGTCACTCAAGGCTTGA	1.11	1.16	-0.65	0.371	-1.25	2.65	2.05	2.12	-0.249	1.21
CAAACTAGGTCACAGACGTCAAAGTCCGTGCGTA	4.25	3.06	0.272	2.08	0.253	5.37	8.86	7.39	5.35	7.4
GCGACTGGGACAAAGCAGGTTACCATAAGGTTGG	-0.198	-0.314	-0.305	-0.479	-0.971	0.611	0.76	0.524	-0.332	-0.0419
ACTATTCGTTGACTTAGGGCAACCGATACGACGC	0.425	0.382	0.669	0.263	1.46	0.125	0.87	-0.0902	0.272	0.212
